Reference: PubChem BioAssay (EPA / NIEHS)
Active and inactive are the calls of the source. Rule for the calls: active = hit-call score of the fitted dose curve at least 0.9, where 1 is the maximum; inactive = score below 0.9.

Experiments:
[1] = ATG_CRE_CIS: Attagene CIS-FACTORIAL HepG2 Assay for human cAMP Responsive Element (CRE) binding protein 3 (AID 2282926); conditions: HepG2 CRE cis-reporter, Attagene multiplexed mRNA; actives raise or lower the signal
In short: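 Induced reporter mRNA from a CRE cis element, measured in HepG2 among many multiplexed units at 24 h. Detection used RT-PCR plus capillary electrophoresis of fluorescent fragments; DMSO served as negative control.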

[2] = target: CCAAT/enhancer-binding protein beta (Homo sapiens) (UniProt P17676); experiment: ATG_C_EBP_CIS: Attagene CIS-FACTORIAL HepG2 Assay for human CCAAT/Enhancer Binding Protein (C/EBP) beta (AID 2282927); conditions: HepG2 Attagene cis-factorial transcription factor reporter; actives raise or lower the signal
Chain of CCAAT/enhancer-binding protein beta (Homo sapiens) (P17676 whole entry, looked up, the tested form may be a part): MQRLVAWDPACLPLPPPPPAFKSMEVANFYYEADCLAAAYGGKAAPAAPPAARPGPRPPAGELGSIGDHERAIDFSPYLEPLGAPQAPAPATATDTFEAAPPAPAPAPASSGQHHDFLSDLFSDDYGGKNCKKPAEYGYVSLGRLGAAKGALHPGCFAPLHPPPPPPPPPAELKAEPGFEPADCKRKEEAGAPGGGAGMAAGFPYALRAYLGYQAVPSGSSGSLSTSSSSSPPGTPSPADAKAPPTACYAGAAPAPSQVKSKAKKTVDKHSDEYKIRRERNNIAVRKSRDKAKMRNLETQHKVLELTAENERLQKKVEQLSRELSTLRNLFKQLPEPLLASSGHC
In short: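 Chemical-treated HepG2 cells (24 h) bearing cis-regulated reporter constructs were processed for total RNA, then reverse transcription, PCR amplification, fluorescent primer extension and fragment analysis; gain- and loss-of-signal were fitted against DMSO.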

[3] = ATG_CMV_CIS: Attagene CIS-FACTORIAL HepG2 Assay for human CMV (Internal Marker) (AID 2282928); conditions: HepG2 CMV promoter reporter, transcription factor profiling; actives raise or lower the signal;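 note: endpoint acts as a background internal control marker rather than a target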
In short: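 24 h chemical treatment, HepG2 with transient multi-reporter transfection; RNA → oligo(dT) RT → PCR → 6-FAM extension → HpaI digest → CE fluorescence. Bidirectional fit, DMSO negative control.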

[4] = target: Aryl hydrocarbon receptor (Homo sapiens) (UniProt P35869); experiment: ATG_Ahr_CIS: Attagene CIS-FACTORIAL HepG2 Assay for human Aryl Hydrocarbon Receptor (Ahr) (AID 2282930); conditions: HepG2 AhR cis-factorial reporter transcription; actives raise or lower the signal
Chain of Aryl hydrocarbon receptor (Homo sapiens) (P35869 whole entry, looked up): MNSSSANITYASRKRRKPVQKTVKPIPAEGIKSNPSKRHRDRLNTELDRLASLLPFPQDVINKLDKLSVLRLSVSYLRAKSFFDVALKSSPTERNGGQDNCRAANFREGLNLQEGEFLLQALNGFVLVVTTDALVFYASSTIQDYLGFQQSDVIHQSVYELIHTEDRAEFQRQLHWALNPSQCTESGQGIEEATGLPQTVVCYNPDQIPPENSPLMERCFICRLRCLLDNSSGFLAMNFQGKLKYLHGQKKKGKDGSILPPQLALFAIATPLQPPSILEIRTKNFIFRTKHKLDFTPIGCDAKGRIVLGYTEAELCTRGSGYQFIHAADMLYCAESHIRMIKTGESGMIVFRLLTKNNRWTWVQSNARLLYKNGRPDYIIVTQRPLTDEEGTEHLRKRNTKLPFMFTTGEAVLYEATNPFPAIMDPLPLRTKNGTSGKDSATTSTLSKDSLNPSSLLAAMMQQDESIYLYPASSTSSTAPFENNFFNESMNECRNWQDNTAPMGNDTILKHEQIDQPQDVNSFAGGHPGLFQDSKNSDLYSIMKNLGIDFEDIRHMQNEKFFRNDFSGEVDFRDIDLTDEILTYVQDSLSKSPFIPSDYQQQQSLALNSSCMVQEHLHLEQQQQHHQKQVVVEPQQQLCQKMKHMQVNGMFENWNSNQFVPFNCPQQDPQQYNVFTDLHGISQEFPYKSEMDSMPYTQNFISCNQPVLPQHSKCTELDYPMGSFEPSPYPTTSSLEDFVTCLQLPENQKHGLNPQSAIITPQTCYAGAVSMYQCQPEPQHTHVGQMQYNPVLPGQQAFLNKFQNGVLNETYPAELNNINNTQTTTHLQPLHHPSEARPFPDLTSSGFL
In short: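 Following 24 h of chemical dosing, transfected HepG2 liver cells with cis-driven reporter units were lysed for RNA; reporter mRNA was quantified via RT-PCR and capillary electrophoresis, and responses fitted bidirectionally from DMSO.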

[5] = ATG_AP_1_CIS: Attagene CIS-FACTORIAL HepG2 Assay for human Activator Protein 1 (AP-1) (AID 2282931); conditions: HepG2 Attagene cis-factorial AP-1 reporter mRNA; actives raise or lower the signal
In short: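 HepG2 cells transiently transfected with cis-element-driven multiplex reporter units; 24 h compound exposure. Reporter mRNA quantified by RT-PCR, FAM-labelled fragments resolved by capillary electrophoresis; bidirectional fit versus DMSO baseline.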

[6] = ATG_AP_2_CIS: Attagene CIS-FACTORIAL HepG2 Assay for human Activator Protein 2 (AP-2) (AID 2282932); conditions: HepG2 AP-2 cis-reporter, Attagene transcription factor profiling; actives raise or lower the signal
In short: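 Assay in transfected HepG2 with promoter-regulated reporters, 24 h incubation after dosing. Signal is reporter mRNA fluorescence (RT-PCR, capillary electrophoresis), analysed for both increases and decreases relative to DMSO controls.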

[7] = ATG_BRE_CIS: Attagene CIS-FACTORIAL HepG2 Assay for human Bone Morphogenetic Protein (BMP) Response Element (BRE) (AID 2282933); conditions: HepG2 BMP response element reporter, Attagene transcription factor profiling; actives raise or lower the signal
In short: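 HepG2 cells transiently transfected with CIS reporter units (endogenous TF activity, BMP response element), dosed 24 h. Reporter mRNA quantified by RT-PCR, fluorescent labelling and capillary electrophoresis; bidirectional fit vs DMSO baseline.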

[8] = target: Retinoic acid receptor alpha (Homo sapiens) (UniProt P10276); experiment: ATG_DR5_RAR_CIS: Attagene CIS-FACTORIAL HepG2 Assay for human Retinoic Acid Receptor Alpha (RARE), DR5 submotif (AID 2282934); conditions: HepG2 Attagene cis-factorial RARE DR5 reporter, mRNA; actives raise or lower the signal
Chain of Retinoic acid receptor alpha (Homo sapiens) (P10276 whole entry, looked up): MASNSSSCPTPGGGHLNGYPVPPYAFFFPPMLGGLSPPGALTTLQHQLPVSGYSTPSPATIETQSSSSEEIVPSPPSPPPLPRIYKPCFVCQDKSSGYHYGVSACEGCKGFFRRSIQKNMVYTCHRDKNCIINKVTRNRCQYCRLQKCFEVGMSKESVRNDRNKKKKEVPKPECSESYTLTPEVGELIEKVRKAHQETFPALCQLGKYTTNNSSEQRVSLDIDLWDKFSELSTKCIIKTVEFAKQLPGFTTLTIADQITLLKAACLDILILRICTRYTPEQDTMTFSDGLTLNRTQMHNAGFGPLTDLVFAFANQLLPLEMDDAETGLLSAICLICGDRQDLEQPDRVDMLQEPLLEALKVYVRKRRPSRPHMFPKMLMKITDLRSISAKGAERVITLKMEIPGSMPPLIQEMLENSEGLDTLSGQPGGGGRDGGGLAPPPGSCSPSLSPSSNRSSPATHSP
In short: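 Transfected HepG2 reporter cells are exposed to chemicals for 24 h. Then RNA is extracted and the DR5 element reporter transcript is measured by RT-PCR and capillary electrophoresis, with bidirectional curve fitting relative to DMSO.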

[9] = target: Transcription factor E2F1 (Homo sapiens) (UniProt Q01094); experiment: ATG_E2F_CIS: Attagene CIS-FACTORIAL HepG2 Assay for human E2F Transcription Factor 1 (AID 2282935); conditions: HepG2 Attagene cis-reporter, E2F reporter RNA transcripts; actives raise or lower the signal
Chain of Transcription factor E2F1 (Homo sapiens) (Q01094 whole entry, looked up): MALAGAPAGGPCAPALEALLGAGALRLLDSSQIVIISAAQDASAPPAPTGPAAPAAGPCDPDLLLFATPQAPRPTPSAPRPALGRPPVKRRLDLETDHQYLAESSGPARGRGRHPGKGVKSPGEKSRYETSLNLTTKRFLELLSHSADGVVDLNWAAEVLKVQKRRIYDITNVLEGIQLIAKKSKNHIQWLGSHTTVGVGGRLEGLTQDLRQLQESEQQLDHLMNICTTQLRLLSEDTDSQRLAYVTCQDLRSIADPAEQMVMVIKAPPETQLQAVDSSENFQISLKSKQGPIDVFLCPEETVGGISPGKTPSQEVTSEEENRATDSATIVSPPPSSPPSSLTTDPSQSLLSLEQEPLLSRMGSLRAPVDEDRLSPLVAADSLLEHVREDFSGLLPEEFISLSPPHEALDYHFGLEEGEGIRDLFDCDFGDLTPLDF
In short: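 In this cis-factorial format, endogenous factor activity drives transfected reporters in HepG2; transcripts collected at 24 h are quantified by fluorescence after RT-PCR and capillary separation.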

[10] = ATG_E_Box_CIS: Attagene CIS-FACTORIAL HepG2 Assay for human Enhancer Box (E-box) (AID 2282936); conditions: HepG2 E-box cis-reporter transcription, actives raise or lower the signal
In short: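 Measured 24 h post-dosing in HepG2 cells transfected with multiple cis-regulated reporter units, signal being reporter mRNA induction detected by fluorescent RT-PCR with capillary electrophoresis; gain or loss fitted against DMSO.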

[11] = ATG_M_61_CIS: Attagene CIS-FACTORIAL HepG2 Assay for M61 Transcription Factor (Internal Marker) (AID 2282937); conditions: HepG2 Attagene CIS-FACTORIAL M61 internal marker reporter; actives raise or lower the signal
In short: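 HepG2 cells transiently transfected with cis-element-driven multiple reporter transcription units, dosed for 24 h. Reporter mRNA measured by RT-PCR, 6-FAM primer-extension labelling, HpaI digestion and capillary electrophoresis; bidirectional fit versus DMSO baseline.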

[12] = ATG_EGR_CIS: Attagene CIS-FACTORIAL HepG2 Assay for human Early Growth Response 1 (EGR1) (AID 2282938); conditions: HepG2 Attagene CIS-FACTORIAL EGR reporter mRNA; actives raise or lower the signal
In short: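 HepG2 cells transiently transfected with cis-promoter-driven multiplexed reporter transcription units; reporter mRNA measured 24 h after compound dosing by RT-PCR, 6-FAM primer extension, HpaI digestion and capillary electrophoresis. Bidirectional fit versus DMSO baseline.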

[13] = ATG_M_19_CIS: Attagene CIS-FACTORIAL HepG2 Assay for M19 Transcription Factor (Internal Marker) (AID 2282939); conditions: HepG2 Attagene CIS-FACTORIAL M19 internal marker reporter; actives raise or lower the signal
In short: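 HepG2 cells transiently transfected with cis-regulated multiplexed reporter units, dosed 24 h. Reporter mRNA quantified by RT-PCR and capillary electrophoresis; internal background marker fitted bidirectionally versus DMSO.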

[14] = ATG_Ets_CIS: Attagene CIS-FACTORIAL HepG2 Assay for human Erythroblast Transformation Specific (ETS) (AID 2282941); conditions: HepG2 ETS cis-reporter transcription, actives raise or lower the signal
In short: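 Cis-regulated reporter mRNA induction in HepG2 (transient transfection), 24 h exposure, RT-PCR plus capillary electrophoresis detection; DMSO serves as negative control and baseline.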

[15] = target: Hepatocyte nuclear factor 3-beta (Homo sapiens) (UniProt Q9Y261); experiment: ATG_FoxA2_CIS: Attagene CIS-FACTORIAL HepG2 Assay for human Forkhead box A2 (FOXA2) (AID 2282942); conditions: HepG2 cis-reporter transcription factor activity, 24 h; actives raise or lower the signal
Chain of Hepatocyte nuclear factor 3-beta (Homo sapiens) (Q9Y261 whole entry, looked up): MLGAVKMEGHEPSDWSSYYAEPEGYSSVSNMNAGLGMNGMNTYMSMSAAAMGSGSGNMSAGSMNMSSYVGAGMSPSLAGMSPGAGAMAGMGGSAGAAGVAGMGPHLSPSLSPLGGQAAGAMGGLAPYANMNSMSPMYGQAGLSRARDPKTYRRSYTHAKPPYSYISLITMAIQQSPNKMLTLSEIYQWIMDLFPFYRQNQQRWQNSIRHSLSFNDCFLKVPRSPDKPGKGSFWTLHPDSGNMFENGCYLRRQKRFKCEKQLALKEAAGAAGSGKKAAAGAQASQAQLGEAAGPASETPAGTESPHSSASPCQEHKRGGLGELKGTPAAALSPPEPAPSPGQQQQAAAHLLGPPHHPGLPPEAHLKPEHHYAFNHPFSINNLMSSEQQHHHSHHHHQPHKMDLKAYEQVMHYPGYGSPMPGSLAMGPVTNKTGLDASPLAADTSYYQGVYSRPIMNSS
In short: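 HepG2 cells transiently transfected with multiple cis-regulated reporter transcription units, dosed for 24 h. Reporter mRNA measured by RT-PCR, 6-FAM labelling, HpaI digestion and capillary electrophoresis; bidirectional fitting against DMSO baseline.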

[16] = ATG_FoxO_CIS: Attagene CIS-FACTORIAL HepG2 Assay for human Forkhead box O (FoxO) (AID 2282943); conditions: HepG2 Attagene cis-reporter, FoxO element, mRNA; actives raise or lower the signal
In short: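 24 h chemical exposure, HepG2 with transient cis-MRTU transfection. RNA extraction, oligo(dT) RT, reporter-specific PCR, primer-extension labelling, HpaI digestion, CE fragment analysis; bidirectional fit, DMSO baseline.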

[17] = ATG_GATA_CIS: Attagene CIS-FACTORIAL HepG2 Assay for human GATA Binding Protein (AID 2282944); conditions: HepG2 GATA cis-element reporter, Attagene multiplex mRNA; actives raise or lower the signal
In short: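 HepG2 cells transiently transfected with multiplexed cis-element reporter units measure endogenous GATA activity; after 24 h compound exposure, reporter mRNA quantified by RT-PCR and capillary electrophoresis. Changes fitted in both directions vs DMSO.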

[18] = ATG_GLI_CIS: Attagene CIS-FACTORIAL HepG2 Assay for human Zinc Finger Protein GLI1 (AID 2282945); conditions: HepG2, Attagene cis-factorial reporter mRNA, GLI element; actives raise or lower the signal
In short: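 HepG2 cells transiently transfected with cis-promoter multiplexed reporter units report endogenous transcription factor activity. After 24 h chemical exposure, reporter mRNA was quantified by RT-PCR, 6-FAM labelling, HpaI digestion and capillary electrophoresis, with bidirectional fitting against DMSO.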

[19] = ATG_DR4_LXR_CIS: Attagene CIS-FACTORIAL HepG2 Assay for human Liver X Receptor (LXR), DR4 submotif (AID 2282929); conditions: HepG2 Attagene DR4 cis-reporter, mRNA transcription; actives raise or lower the signal
In short: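 HepG2 cells transiently transfected with cis-promoter-driven multiplexed reporter units (DR4 element) were dosed for 24 h. Reporter mRNA was quantified by RT-PCR, fluorescent primer extension, HpaI digestion and capillary electrophoresis; bidirectional fitting versus DMSO baseline.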

[20] = ATG_ERE_CIS: Attagene CIS-FACTORIAL HepG2 Assay for Estrogen Response Element (ERE) (AID 2282940); conditions: HepG2 ERE cis-reporter, Attagene RNA transcript; actives raise or lower the signal
In short: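 HepG2 cells transiently transfected with multiplexed cis-element reporter units, measuring endogenous transcription factor activity; ERE reporter mRNA quantified after 24 h exposure by RT-PCR, fluorescent labelling, HpaI digestion and capillary electrophoresis. Bidirectional change versus DMSO.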

Measured: AC50

CC(C)C[C@H](NC(=O)OCC1c2ccccc2-c2ccccc21)C(=O)O
not listed: [19] | [20]
inactive: all other assays above

CCOc1ccccc1O
not listed: [19] | [20]
inactive: all other assays above

CCCCCCCCC=CCCCCCCCC1=NCCN1CCO
active: [3] 48.2 µM | [5] 100 µM | [9] 26.1 µM | [10] 26.7 µM | [14] 126 µM | [15] 25.7 µM
not listed: [11] | [12] | [19] | [20]
inactive: all other assays above

CCCCCCC(O)CCCCCCCCCCC(=O)O (configuration not stated)
not listed: [5] | [7] | [9] | [13] | [20]
inactive: all other assays above

Nc1c(S(=O)(=O)O)cc(Br)c2c1C(=O)c1ccccc1C2=O
active: [4] 9.82 µM | [20] 31.9 µM
not listed: [11] | [19]
inactive: all other assays above

CC1(C)O[C@@H]2[C@@H](CO[C@@]3(COS(N)(=O)=O)OC(C)(C)O[C@@H]23)O1
not listed: [3]
inactive: all other assays above

COC(=O)c1cccnc1
not listed: [19] | [20]
inactive: all other assays above
